In ChEMBL document CHEMBL4513216, “Probing the Open Global Health Chemical Diversity Library for Multistage-Active Starting Points for Next-Generation Antimalarials” (ACS Infect Dis, 2020):
The campaign covered roughly 68,000 compounds. About 2,700 (4%) showed an effect of 50% or more. The list comes from a sample in which strong results are over-represented; it also holds similar structures and randomly drawn compounds.

The compounds below were run on Plasmodium berghei (assay: Screen against P. berghei liver stage (PbLuc), transformed with Luciferase, at 2uM). Details: tested at 2 uM.
Type: functional, HepG2

Row | Compound | INHIBITION [%]
1 | CC(=O)N1CCN(c2ccc3ccc(C(=O)NC4CCCC4)cn23)CC1 | -7.41
2 | Cc1cc(C2CCC2)nc(N2CCC3(CCCNC3=O)C2)n1 (stereo not given) | 4.74
3 | CC(C)NC(=O)c1nnn(-c2ccccc2)c1C1CC1 | 2.31
4 | CCCc1nc(C)cc(N2CCC3(CCC(=O)N(CCCO)C3)CC2)n1 | -25.22
5 | O=C(NC1CCCN(c2ccccc2Cl)C1)c1c[nH]nn1 (stereo not given) | 55.18
6 | CN(C)S(=O)(=O)N1CCC[C@]2(C[C@@H](Oc3ccccn3)CO2)C1 | 19.61
7 | Cc1nc2n(n1)CC(NCC(=O)NCC1(c3ccccc3)CC1)CC2 (stereo not given) | 58.69
8 | O=C(O)c1cccc(C2CCCN(S(=O)(=O)C3CC3)C2)c1 (stereo not given) | 47.68
9 | c1cnc(-c2noc(C3CN(Cc4ccc5c(c4)CCO5)C3)n2)nc1 | -17.26
10 | Cc1nn(C)c(Oc2ccccc2)c1CNC1CCOc2ccccc21 (stereo not given) | -15.64
11 | O=C(Nc1cc(-c2ccccc2)on1)N1CCN(CCO)CC1 | 45.19
12 | CN(C)C(=O)CN1CCn2cc(Cn3cccn3)nc2C1 | 14.47
13 | COCC(c1cccc(C(F)(F)F)c1)N(C)C(=O)c1ccncc1 (stereo not given) | 14.82
14 | O=C(Nc1ncc[nH]1)c1cc(-c2cccnc2)n[nH]1 | -36.68
15 | CC(NC(=O)COCC(F)(F)F)c1nnc2n1CCCCC2 (stereo not given) | 15.08
16 | CNc1cc(C2CN(Cc3scnc3C)CCO2)nc(C)n1 (stereo not given) | -1.07
17 | CN1Cc2nc[nH]c2C[C@H]1C(=O)NC1CCCCC1 | 60.6
18 | O[C@@H]1CN(Cc2cnccn2)C[C@H]1Oc1ccccc1 | 26.14
19 | c1ccc2c(c1)N(CC1CCOC1)CC21CCN(c2cnccn2)CC1 (stereo not given) | -39.01
20 | NC(=O)CCn1ccc(NC(=O)c2ccc(OCC3CC3)cc2)n1 | -52.01
21 | O=C(c1cc(=O)[nH]c(=O)[nH]1)N1CCCCC1c1nc2cc(F)ccc2[nH]1 (stereo not given) | -18.49
22 | COc1cc(C#N)ccc1OC12CCCN(CC1)C2 (stereo not given) | 63.83

Row | Compound | INHIBITION [%]
23 | Fc1cnc(N2CCC3(CC2)CN(Cc2cccs2)CCO3)nc1 | 43.29
24 | Cc1nnc(CN(C)CCCOc2cccc(Cl)c2)o1 | -33.74
25 | Cc1ccc(CN(Cc2ccccn2)C(=O)[C@H]2CC[C@@H](N)C2)s1 | 26.74
26 | CCN1CCC2(C=C(C(=O)NC3CC3)c3ccccc32)CC1 | 57.95
27 | Cc1ccc(-c2n[nH]cc2CNCCn2cccn2)o1 | 7.85
28 | COC(=O)[C@@H]1Cc2ncn(C)c2CN1S(=O)(=O)c1ccc(OC)cc1 | 47.42
29 | OCCOCc1n[nH]c2c1CN(Cc1ccco1)C2 | 8.99
30 | O=C(Nc1cccc(C2SCCS2)c1)C1CCCN1c1nccs1 (stereo not given) | -7.88
31 | CC(=O)N1CCCN(C(=O)NCc2cc[nH]n2)CC1 | -27.69
32 | Cn1cc(N2CC3(CCN(Cc4cccnc4)CC3)OCC2=O)cn1 | 54.44
33 | CSCc1noc(CN2CC(Cc3ccccc3)CC2=O)n1 (stereo not given) | 6.75
34 | CC(C)c1[nH]c2ncccc2c1CN1CCC(O)CC1 | 14.73
35 | Cc1nc2c(c(Nc3ccccn3)n1)CN(S(C)(=O)=O)CC2 | -48.89
36 | CN1CCN(Cc2cn3c(n2)CN(C2CCOCC2)CC3)CC1 | 20.01
37 | Cc1ccc(CN2CCOC3(CCN(C(=O)C4CCOC4)CC3)C2)cc1 (stereo not given) | 69.37
38 | CC(C)c1nc(C2CCCN(C(=O)CCCn3cncn3)C2)no1 (stereo not given) | -45.72
39 | O=C(CCCn1cncn1)N1CCC2(CCCNC2=O)C1 (stereo not given) | 43.1
40 | Cn1nc(COc2cncnc2)c2c1CCN(Cc1ccco1)C2 | 8.36
41 | CC(CC(=O)Nc1ncn(CC(=O)N2CCCCCC2)n1)C1CC1 (stereo not given) | 34.73
42 | O=C(CSCC1CC1)N1C[C@H]2CC[C@@H](C1)N(Cc1ccccn1)C2=O | 36.66
43 | COc1ccnc(N2CCN(Cc3ncc(-c4ccccc4)o3)CC2)n1 | -41.69
44 | O=C(CCNc1ncccn1)NCc1csc(Br)c1 | 33.47

Row | Compound | INHIBITION [%]
45 | CC(O)c1cn(Cc2cccc(C(F)(F)F)c2)nn1 (stereo not given) | 19.08
46 | CC(=O)N1CCC(c2nc3ccc(-c4ccnn4C)cn3n2)CC1 | 25.31
47 | CN1[C@@H]2CC[C@H]1CN(C(=O)c1ccc(-c3ccccc3)[nH]1)CC2 | 21.95
48 | O=C(CO)N1CCOC2(CCCN(c3ncc(F)cn3)C2)C1 (stereo not given) | 14.27
49 | CCC1c2ccccc2CCN1C(=O)c1ccnc(C(=O)OC)c1 (stereo not given) | 20.34
50 | CS(=O)(=O)c1ccc(CC(=O)N2CCN3CCNC(=O)C3C2)cc1 (stereo not given) | 83.83
51 | CS(=O)(=O)N1C[C@H]2CC[C@@H](C1)N(Cc1ccc3nsnc3c1)C2 | 6.3
52 | Cc1cccc(CN2CCC23CCCNC3)n1 (stereo not given) | 20.51
53 | O=C1COC2(CCN(Cc3cccs3)CC2)CN1c1ccsc1 | 55.7
54 | CCc1n[nH]c(C(=O)NCCn2ccc(C)n2)c1C | 16.87
55 | NC(=O)Nc1cccc(CNC(=O)CCCc2ccccc2)c1 | 3.01
56 | CCOc1nc2cnccc2n(CC(=O)NCCc2ccccc2)c1=O | 28.85
57 | COc1ccc(C2CC(=O)Nc3c2nc2n3CCCC2)cc1O (stereo not given) | 24.29
58 | COCCN1C(=O)CCC12CCC(NCc1ccc(OC)cc1)CC2 (stereo not given) | 25.43
59 | Cc1nn(C)cc1C(=O)N1CCC(CSc2ccccc2)C1 (stereo not given) | 3.22
60 | CCOc1nnc(CN2CCC(c3nc4ccccc4[nH]3)CC2)s1 | 28.42
61 | CC(=O)N1CCC2(CCCN(S(=O)(=O)c3ccc(F)cc3)C2)C1 (stereo not given) | -8.04
62 | COc1ccc(C(=O)N2CCCC2c2cnn(C)c2)cn1 (stereo not given) | 80.46
63 | CCCOc1ccc(CNC2CCCc3c2cnn3CC)cc1OC (stereo not given) | 33.01
64 | CC(NC(=O)N1CCN(c2cccs2)CC1)c1ccc(C#N)cc1 (stereo not given) | 16.79
65 | COc1ccc(F)cc1-c1ccccc1CC1(C(=O)O)CCOCC1 | 53.95
